ERK EGF block – blocks ERK signaling stimulated by EGF. 0.41% of 130,000 active. Potency, µM (top dose mostly 11.5 µM), without a hit: at the highest dose activity change, negative = inhibition, most hits filed as inhibitors. HEK293-V1b, EGF-stimulated phospho-ERK AlphaScreen; active = well fitted inhibition curve with a large enough effect;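 also: plate controls were stimulated vehicle wells for no effect and unstimulated vehicle basal for full effect; nearly all actives have a fitted effect of over 55% in size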
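Cell line HEK293 (stable V1b), low serum overnight. Pretreatment: compound 30 min, 37C. EGF 25 nM, 5 min. Detection: SureFire AlphaScreen, 5 h RT. AC50 via standard Hill equation.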
* marks the source's active call; other numbers are inactive results; ! = not confirmed by another sample; [ ] = dose if it differs, or a comment. Many of the other results were omitted from the sample, so hits are more common in it than they were. Potency is read from the fitted curve at half-maximal effect.

Screening CC(=O)C1CCC2C3CC(C)C4=CC(=O)CC[C@@]4(C)C3C(O)C[C@@]12C (stereo partly specified) returned ERK EGF block 0%.
Screening NC(N)=Nc1nc(CSCC/C(N)=N\S(N)(=O)=O)cs1 returned ERK EGF block 21%.
`CCCCC[C@H](O)/C=C/C=C/C/C=C\CCCC(=O)O` gave ERK EGF block -16%.
`CCCC[C@H](CC)CN1CN(C[C@@H](CC)CCCC)CC(C)(N)C1` gave ERK EGF block -10%[25.7 µM].
Screening COc1ccccc1-c1cn[nH]c1-c1ccc(OCc2ccccc2)cc1O returned ERK EGF block -10%[57.5 µM].
COCC(=O)N1CCC[C@@]2(CCN(c3ccccn3)C2)C1 was read as ERK EGF block -1%.
For Cc1ccc2c(c1)C(=O)[C@@]1(O)CCN(c3ccccc3)C1=N2 the results were ERK EGF block -15%.
Screening CCOc1ccc(Nc2ncnc3ccc([N+](=O)[O-])cc23)cc1 returned ERK EGF block -7%.
`C=CCC(Nc1ccc(OC)cc1)(C(=O)OCC)c1ccccc1` (stereo unspecified) gave ERK EGF block -10%.
Screening CC(=O)c1cccc2c(O)c(C3=Nc4ccccc4C3=O)[nH]c12 returned ERK EGF block 25µM*.
C=CCC(C)(O)c1cccs1 (stereo unspecified) was read as ERK EGF block -5%.
For Cc1cccc(N2CCN(C(=S)c3ccccc3)CC2)c1 the results were ERK EGF block 2%[57.5 µM].
For COC(=O)C/C=C1\c2ccc3c(c2[C@@H](OC)[C@@H]1C)OCO3 the results were ERK EGF block 0%.
CN1/C(=C\C(=O)CSc2nncn2C)C(C)(C)c2ccccc21 was read as ERK EGF block 2%.
`COc1cc(CCN2C(=O)N[C@@H](c3ccccc3)C(C(C)=O)=C2C)cc(OC)c1OC` gave ERK EGF block 5%.
COc1ccc(-n2nc([N+](=O)[O-])c(=NCCc3ccc(OC)c(OC)c3)n2O)cc1 was read as ERK EGF block 0%.
Screening N=c1c2c(ncn1CCCO)Oc1c(ccc3ccccc13)C2c1ccccc1 (stereo unspecified) returned ERK EGF block -11%[57.5 µM].
CC(Nc1ncnc2nc[nH]c12)c1ccccc1 (stereo unspecified) was read as ERK EGF block 1%.
`O=c1ccc2[n+]([O-])c3ccc(O)cc3oc-2c1` gave ERK EGF block 16µM*.
`CCCCC/C=C\C/C=C\C/C=C\C/C=C\CCCCCC(=O)NCCCC(=O)O` gave ERK EGF block -1%.
`O=C(c1cc(C(F)(F)F)cc(C(F)(F)F)c1)N1CCC[C@@]2(CCN(Cc3ccncc3)C2)C1` gave ERK EGF block 12%.
For COc1ccc(N2C(=O)CN(Cc3cc(OC)c(OC)c(OC)c3)C2=S)cc1 the results were ERK EGF block -5%.
COc1ccc(C2c3ccc4ccccc4c3Oc3ncn(CCCO)c(=N)c32)cc1OC (stereo unspecified) was read as ERK EGF block -10%[57.5 µM].
Screening COc1cccc(-c2oc3ccccc3c(=O)c2O)c1 returned ERK EGF block 16%.
COc1ccc(-c2[nH]ncc2-c2csc(C)n2)c(O)c1 was read as ERK EGF block -5%.
`Clc1ccccc1C(c1ccccc1)(c1ccccc1)n1ccnc1` gave ERK EGF block 22µM*!.
For CN(C)c1ccnc2c[cH-]cc12.[Fe].c1ccc(-[c-]2[c-](-c3ccccc3)[c-](-c3ccccc3)[c-](-c3ccccc3)[c-]2-c2ccccc2)cc1 (stereo unspecified) the results were ERK EGF block 3.2µM*.
`O=[N+]([O-])c1cc(S(=O)(=O)N2CCCC2)ccc1NN=C1CCCCC1` gave ERK EGF block -2%.
Screening CC(C)C[C@@H](CC(=O)N[C@@H](CCC(=O)O)CC(=O)O)NC(=O)[C@@H]1CCCC[C@H]1NC(=O)C[C@H](CCCN)NC(=O)C[C@H](CO)NC(=O)[C@@H]1CNCC[C@H]1N returned ERK EGF block -6%.
Screening C=C[C@@]1(C)CC(=O)[C@@]2(O)[C@@]3(C)[C@@H](O)CCC(C)(C)[C@@H]3[C@H](OC(=O)CCN(C)C)[C@H](OC(C)=O)[C@@]2(C)O1 returned ERK EGF block -1%.
For CNC(=O)[C@H]1O[C@H](n2cnc3c(NCc4cccc(I)c4)ncnc32)[C@@H](O)[C@@H]1O the results were ERK EGF block -7%.
For CCC(CC)C(=O)c1c[nH]c(C(=O)OC)c1 the results were ERK EGF block -18%.
Screening COCCn1c(=O)c(-c2cccs2)nc2cnc(OCc3ccccc3)nc21 returned ERK EGF block 12%.
Cc1cccc(NC(=O)CSc2ccc(C(N)=O)cc2[N+](=O)[O-])c1C was read as ERK EGF block -2%.
Screening COCCn1c(=O)c(-c2cc(F)cc(F)c2)nc2cnc(OC)nc21 returned ERK EGF block 7%.
`Cc1ccc2ncnc(Nc3cccc(C(=O)O)c3)c2c1` gave ERK EGF block -3%[57.5 µM].
For O[C@@H]1[C@@H]2c3cc4c(cc3CN3CCC(=C[C@@H]1O)[C@H]23)OCO4 the results were ERK EGF block 3%[25.7 µM].
Screening CCCCNc1nc(C)nc2c1nc(C)n2CCC returned ERK EGF block 6%.
For CC1=NN(c2ccccc2)C(=O)/C1=C\C=C1\N(C)c2ccccc2C1(C)C the results were ERK EGF block 16µM*.
`NC(=O)COC(=O)c1cccc2c1-c1ccccc1C2=O` gave ERK EGF block -9%.
Screening CC(C)C(NS(=O)(=O)c1c(Cl)cccc1Cl)C(=O)OCC(=O)c1c[nH]c2ccccc12 (stereo unspecified) returned ERK EGF block 25µM*.
For Cc1cc2ccccn2c1C(=O)c1ccc(NN)c([N+](=O)[O-])c1 the results were ERK EGF block 25µM*.
Screening CO/N=C/C=C1/N(C)c2ccccc2C1(C)C returned ERK EGF block -2%.
CCNc1ncc2nc(-c3ccccc3)c(=O)n(Cc3ccc(F)cc3)c2n1 was read as ERK EGF block -6%.
CCOC(=O)/C(C#N)=C/C=C1\C=Cc2ccccc2N1CC was read as ERK EGF block 16µM*.
For O=C(COc1ccc(Cl)cc1Cl)NC(=S)Nc1ccc(CN2CCOCC2)cc1 the results were ERK EGF block 20µM*.
`Cc1cccc(N(C)C(=O)C2CCCN2S(=O)(=O)c2cccc3nsnc23)c1` (stereo unspecified) gave ERK EGF block -1%[57.5 µM].
COCCCN1C(=O)CS/C1=N\S(=O)(=O)c1ccccc1 was read as ERK EGF block -3%[57.5 µM].
`COc1ccccc1CNc1ncncc1-c1ccc(N(C)C)cc1` gave ERK EGF block 20µM*.
`C[C@@H](CCc1ccc(O)cc1)NCCc1ccc(O)c(O)c1` gave ERK EGF block -3%.
O=[N+]([O-])c1ccc(Nc2nc(Cl)nc(NCCO)n2)cc1 was read as ERK EGF block 5%.
CCOC1=NN(c2ccccc2)C(=O)/C1=C\N(C)C was read as ERK EGF block -3%.
For COc1ccc(/C=C/C(=O)c2cc(Cl)ccc2O)c(OC)c1 the results were ERK EGF block 2%[57.5 µM].
CCN1C(=O)/C(=C\C=C2/C=CC=CN2CC)SC1=S was read as ERK EGF block 25µM*.
`CS(=O)(=O)N1CCC2(CC1)CN(C(c1ccccc1)c1ccccc1)C2` gave ERK EGF block 2%.
Screening CCN=C1S/C(=C\c2ccc(N3CCOCC3)cc2C)C(=O)N1CC returned ERK EGF block 5%.
Screening CN1/C(=C\C=C2/SC(=S)NC2=O)C(C)(C)c2ccccc21 returned ERK EGF block 25µM*.
Screening CN1/C(=C\C=C2/C(=O)Oc3ccccc3C2=O)C(C)(C)c2ccccc21 returned ERK EGF block 6%.

High-throughput results: PubChem BioAssay, National Center for Advancing Translational Sciences (NCATS)
